Our source for the growth inhibition values is PubChem BioAssay (NCI).

Test [1] can be described thus: NCI Yeast Anticancer Drug Screen. Data for the rad50 strain (AID 155).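 Further: 0% = growth of vehicle-only cultures of the same strain.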 The note with it: S. cerevisiae rad50 strain growth inhibition, hits give high values. In short, it runs like this:
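A DNA repair-deficient yeast mutant serves as the test organism; compound-induced growth inhibition is calculated against vehicle-treated cells.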

Test [2] can be described thus: NCI Yeast Anticancer Drug Screen. Data for the mec2-1 strain (AID 157). To be noted: S. cerevisiae mec2-1 strain, hits give high values. Put shortly: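 Mutant yeast (mec2-1) grown with compound; growth inhibition relative to vehicle control reported.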
Test [3] can be described thus: NCI Yeast Anticancer Drug Screen. Data for the sgs1 mgt1 strain (AID 161).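 Further: 0% = growth of cultures given vehicle only.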 The note with it: S. cerevisiae sgs1 mgt1 strain, hits give high values. In short, it runs like this:
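Yeast cells carrying a defined DNA-repair defect were exposed to test compounds. Growth inhibition was measured relative to vehicle-treated controls.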

A short description of test [4]: NCI Yeast Anticancer Drug Screen. Data for the cln2 rad14 strain (AID 165).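 Further: 0% = growth equal to vehicle treated cultures.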 The note with it: S. cerevisiae cln2 rad14 strain, hits give high values. Put shortly: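 Readout is yeast growth inhibition versus vehicle-treated controls, using a strain with cln2 and rad14 alterations exposed to compound.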
Test [5] can be described thus: NCI Yeast Anticancer Drug Screen. Data for the bub3 strain (AID 167). The note with it: S. cerevisiae bub3 mutant strain, hits give high values. Put shortly: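 Inhibition values come from growth of compound-treated mutant yeast normalised to vehicle-treated controls.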
Test [6] can be described thus: NCI Yeast Anticancer Drug Screen. Data for the mlh1 rad18 strain (AID 175). To be noted: S. cerevisiae mlh1 rad18 strain growth inhibition, hits give high values. In short, it runs like this: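 Genetically defined yeast (DNA repair-deficient) exposed to compounds; growth inhibition determined relative to vehicle.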
Where [7] appears, read: at 5.0 µM (retest, dose inferred, filed as 0.5).
The mark [8] stands for this setting: at 50.0 µM (retest, dose inferred, filed as 5.0).

Each structure is given as a SMILES string. Where “and” joins values, the source holds several entries; their conditions need not be identical. Identical values can stand only once. The panel holds about 79,000 compounds, 15% with a hit somewhere; the sample as a whole holds those more often. Calls of active or inactive are those of the source. No stated cut-off is given here; in the data, active means growth inhibition above about 70%; inactive means the rest.

With `CO/C(N)=C(\C#N)N=Cc1cccnc1`, the growth inhibition was 25% (inactive) in test [1] (setting [7]); 26% (inactive) in test [1] (setting [8]); 29.6% (inactive) in test [1] (at 50.0 µM); 25% (inactive) in test [2] (setting [7]); 30% (inactive) in test [2] (setting [8]); 80.2% (active) in test [2] (at 50.0 µM). Moreover, the growth inhibition was 20% (inactive) in test [3] (setting [7]); 32% (inactive) in test [3] (setting [8]); 36.7% (inactive) in test [3] (at 50.0 µM); 26% (inactive) in test [4] (setting [7]); 25% (inactive) in test [4] (setting [8]); 15.4% (inactive) in test [4] (at 50.0 µM). Also, the growth inhibition in test [5] (setting [7]) was 29% (inactive); in test [5] (setting [8]), 47% (inactive); in test [5] (at 50.0 µM), 48.2% (inactive); in test [6] (setting [7]), 29% (inactive); in test [6] (setting [8]) it was 25% (inactive); in test [6] (at 50.0 µM), -25.4% (inactive).
With `CCCCCCCC1(c2ccc(N)cc2)CCC(=O)NC1=O` (centres undefined), the growth inhibition in test [1] (setting [7]) was 31% (inactive); in test [1] (setting [8]), 36% (inactive); in test [1] (at 50.0 µM) it was 73% (active); in test [2] (setting [7]), 0% (inactive); in test [2] (setting [8]), 61% (inactive); in test [2] (at 50.0 µM), 27.9% (inactive). The growth inhibition in test [3] (setting [7]) was 8% (inactive); in test [3] (setting [8]), 96% (active); in test [3] (at 50.0 µM), 54.2% (inactive); in test [4] (setting [7]) it was -8% (inactive); in test [4] (setting [8]), 26% (inactive); in test [4] (at 50.0 µM), 33.8% (inactive). The growth inhibition is 0% (inactive) in test [5] (setting [7]); 21% (inactive) in test [5] (setting [8]); 56% (inactive) in test [5] (at 50.0 µM); -2% (inactive) in test [6] (setting [7]); 35% (inactive) in test [6] (setting [8]); 37.1% (inactive) in test [6] (at 50.0 µM).
As for `O=C1c2ccccc2-c2c3c(cc4ccnc1c24)OCO3`, the growth inhibition in test [1] (setting [7]) is 96% (active); in test [1] (setting [8]), 97% (active); in test [1] (at 50.0 µM), 86.2% (active) and 86.5% (active); in test [2] (setting [7]), 57% (inactive); in test [2] (setting [8]), 96% (active); in test [2] (at 50.0 µM), 84.8% (active) and 88.2% (active). Also, the growth inhibition in test [3] (setting [7]) is 50% (inactive); in test [3] (setting [8]), 96% (active); in test [3] (at 50.0 µM), 86.6% (active) and 86.2% (active); in test [4] (setting [7]), 37% (inactive); in test [4] (setting [8]), 95% (active); in test [4] (at 50.0 µM) it was 81.7% (active) and 87% (active). Further, the growth inhibition is 61% (inactive) in test [5] (setting [7]); 95% (active) in test [5] (setting [8]); 87.5% (active) and 87.3% (active) in test [5] (at 50.0 µM); 73% (active) in test [6] (setting [7]); 95% (active) in test [6] (setting [8]); 85.8% (active) and 88% (active) in test [6] (at 50.0 µM).
For the molecule `CN(C)CC1CC2C3CC=C4CC(O)CCC4(C)C3CCC2(C)C1=O` (centres undefined), the growth inhibition in test [1] (setting [7]) was -9% (inactive); in test [1] (setting [8]), 78% (active); in test [1] (at 50.0 µM) it was 88% (active); in test [2] (setting [7]) it was -1% (inactive); in test [2] (setting [8]) it was 85% (active); in test [2] (at 50.0 µM), 37.4% (inactive). The growth inhibition in test [3] (setting [7]) was -5% (inactive); in test [3] (setting [8]) it was 86% (active); in test [3] (at 50.0 µM), 92.2% (active); in test [4] (setting [7]), 4% (inactive); in test [4] (setting [8]) it was 64% (inactive); in test [4] (at 50.0 µM), 29.1% (inactive). The growth inhibition in test [5] (setting [7]) was -23% (inactive); in test [5] (setting [8]) it was 90% (active); in test [5] (at 50.0 µM), 79% (active); in test [6] (setting [7]), -12% (inactive); in test [6] (setting [8]), 91% (active); in test [6] (at 50.0 µM), 92.5% (active).
Take `Clc1c(Cl)c(Cl)c([S][Pb]([c]2ccccc2)([c]2ccccc2)[c]2ccccc2)c(Cl)c1Cl`: the growth inhibition is 91% (active) in test [1] (setting [7]); 85% (active) in test [1] (setting [8]); 98.5% (active) in test [1] (at 50.0 µM); 96% (active) in test [2] (setting [7]); 92% (active) in test [2] (setting [8]); 98.4% (active) in test [2] (at 50.0 µM). Besides, the growth inhibition in test [3] (setting [7]) is 94% (active); in test [3] (setting [8]), 42% (inactive); in test [3] (at 50.0 µM), 98.8% (active); in test [4] (setting [7]), 84% (active); in test [4] (setting [8]), 89% (active); in test [4] (at 50.0 µM), 97.7% (active). The growth inhibition in test [5] (setting [7]) is 92% (active); in test [5] (setting [8]), 96% (active); in test [5] (at 50.0 µM) it was 98.5% (active); in test [6] (setting [7]), 92% (active); in test [6] (setting [8]) it was 92% (active); in test [6] (at 50.0 µM), 98.3% (active).
For `O=[N+]([O-])c1cc(C(F)(F)F)cc2n[se]nc12`, the growth inhibition in test [1] (setting [7]) is 82% (active); in test [1] (setting [8]) it was 98% (active); in test [1] (at 50.0 µM), 87.2% (active); in test [2] (setting [7]), 81% (active); in test [2] (setting [8]) it was 99% (active); in test [2] (at 50.0 µM) it was 93.3% (active). In addition, the growth inhibition in test [3] (setting [7]) was 47% (inactive); in test [3] (setting [8]), 100% (active); in test [3] (at 50.0 µM) it was 90.8% (active); in test [4] (setting [7]) it was 49% (inactive); in test [4] (setting [8]) it was 99% (active); in test [4] (at 50.0 µM), 90.8% (active). Also, the growth inhibition in test [5] (setting [7]) is 94% (active); in test [5] (setting [8]), 97% (active); in test [5] (at 50.0 µM) it was 90.6% (active); in test [6] (setting [7]), 75% (active); in test [6] (setting [8]), 97% (active); in test [6] (at 50.0 µM), 90.5% (active).
Take `O=C1C(=O)c2cccc3cccc1c23`: the growth inhibition was 8% (inactive) in test [1] (setting [7]); 79% (active) in test [1] (setting [8]); 64.2% (inactive) in test [1] (at 50.0 µM); 8% (inactive) in test [2] (setting [7]); 51% (inactive) in test [2] (setting [8]); 30.4% (inactive) in test [2] (at 50.0 µM). In addition, the growth inhibition is 3% (inactive) in test [3] (setting [7]); 34% (inactive) in test [3] (setting [8]); 21.1% (inactive) in test [3] (at 50.0 µM); 6% (inactive) in test [4] (setting [7]); 50% (inactive) in test [4] (setting [8]); -3.15% (inactive) in test [4] (at 50.0 µM). The growth inhibition in test [5] (setting [7]) was 13% (inactive); in test [5] (setting [8]), 82% (active); in test [5] (at 50.0 µM) it was 13.2% (inactive); in test [6] (setting [7]), 1% (inactive); in test [6] (setting [8]), 63% (inactive); in test [6] (at 50.0 µM), 22.9% (inactive).
In the case of `FC1(F)C(Cl)=[C]([Hg][C]2=C(Cl)C(F)(F)C(F)(F)C(F)(F)C2(F)F)C(F)(F)C(F)(F)C1(F)F`, the growth inhibition is 45% (inactive) in test [1] (setting [7]); 98% (active) in test [1] (setting [8]); 98.6% (active) in test [1] (at 50.0 µM); 66% (inactive) in test [2] (setting [7]); 99% (active) in test [2] (setting [8]); 51.1% (inactive) in test [2] (at 50.0 µM). Further, the growth inhibition was 58% (inactive) in test [3] (setting [7]); 99% (active) in test [3] (setting [8]); 99.7% (active) in test [3] (at 50.0 µM); 57% (inactive) in test [4] (setting [7]); 99% (active) in test [4] (setting [8]); 19.9% (inactive) in test [4] (at 50.0 µM). Also, the growth inhibition in test [5] (setting [7]) was 69% (inactive); in test [5] (setting [8]), 99% (active); in test [5] (at 50.0 µM) it was 75% (active); in test [6] (setting [7]), 57% (inactive); in test [6] (setting [8]), 99% (active); in test [6] (at 50.0 µM) it was 50.6% (inactive).
